Test results from PubChem BioAssay (NCATS).
Where “and” joins values, the source holds several entries; their conditions need not be identical. Identical values can stand only once. Results filed as inconclusive are left out. Calls of active or inactive are those of the source. Unless noted, calls come from the whole dose curve; as a rule, active = well fitted curve in the direction sought with a large enough effect; inconclusive = small, poorly fitted or top-dose-only effect, or another doubt; inactive = no such curve, though single readings can be large; an effect the other way counts as inactive or inconclusive.

Legend:
[1] = system: C33A; experiment: Primary qHTS to identify gynecologic anti-cancer compounds using libraries of approved drugs and bioactive compounds (AID 1345084); details: Gynecologic cancer cell panel viability, ATPlite luminescence, 48 h; series mostly up to 57.5 µM; note: nearly all actives have a fitted effect of over 55% in size; note: potency is the fitted concentration of half-maximal effect
Method in brief: (§1)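 Cytotoxicity screen measuring ATP content by luciferase luminescence. Each compound is applied at five concentrations for 48 h at 37 C with 5% CO2.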

[2] = system: CAOV3; experiment: as above; details: Gynecologic cancer cell panel viability, ATPlite luminescence, 48 h; series mostly up to 57.5 µM
Method in brief: as §1

[3] = system: CASKI; experiment: as above; details: Gynecologic cancer cell panel viability, ATPlite luminescence, 48 h; series mostly up to 57.5 µM
Method in brief: as §1

[4] = system: Es-2; experiment: as above; details: Gynecologic cancer cell panel viability, ATPlite luminescence, 48 h; series mostly up to 57.5 µM
Method in brief: as §1

[5] = system: Hek293T; experiment: as above; details: Gynecologic cancer cell panel viability, ATPlite luminescence, 48 h, control line for the selectivity index; series mostly up to 57.5 µM
Method in brief: as §1

[6] = system: JEG-3; experiment: as above; details: Gynecologic cancer cell panel viability, ATPlite luminescence, 48 h; series mostly up to 57.5 µM
Method in brief: as §1

[7] = system: OV90; experiment: as above; details: Gynecologic cancer cell panel viability, ATPlite luminescence, 48 h; series mostly up to 57.5 µM
Method in brief: as §1

[8] = system: PA-1; experiment: as above; details: Gynecologic cancer cell panel viability, ATPlite luminescence, 48 h; series mostly up to 57.5 µM
Method in brief: as §1

[9] = system: SKOV3; experiment: as above; details: Gynecologic cancer cell panel viability, ATPlite luminescence, 48 h; series mostly up to 57.5 µM
Method in brief: as §1

[10] = system: Tov-21-G; experiment: as above; details: Gynecologic cancer cell panel viability, ATPlite luminescence, 48 h; series mostly up to 57.5 µM
Method in brief: as §1

[11] = system: Tov112D; experiment: as above; details: Gynecologic cancer cell panel viability, ATPlite luminescence, 48 h; series mostly up to 57.5 µM
Method in brief: as §1

[12] = system: HeLa; experiment: as above; details: Gynecologic cancer cell panel viability, ATPlite luminescence, 48 h; series mostly up to 57.5 µM
Method in brief: as §1

[13] = system: astro; experiment: Drug repurposing screens with cells derived from glioblastoma tumor samples (AID 1345199); details: viability, ATP luminescence, 48 h; series mostly up to 45.9 µM; note: nearly all actives have a fitted effect of over 40% in size; note: potency is the fitted concentration of half-maximal effect; for activity, negative = cell killing: % is set by controls: 0 for no effect and ±100 for the full control effect
Method in brief: (§2)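 Primary testing used CD133+ neurospheres from four GBM patients, seven concentrations, 48 h exposure and ATP-based viability; confirmation added three slower-growing patient lines.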

[14] = as above; details: GBM patient neurospheres viability, ATP luminescence, 48 h
Method in brief: as §2

[15] = biological target: Nuclear receptor subfamily 1 group I member 2 (Rattus norvegicus) (UniProt Q9R1A7); experiment: qHTS assay for small molecule activators of the rat pregnane X receptor (rPXR) signaling pathway (AID 651751; call rule not given here; note: 0% is about no effect); details: rPXR reporter cells, luciferase (One-Glo), 24 h
Chain of Nuclear receptor subfamily 1 group I member 2 (Rattus norvegicus) (Q9R1A7 whole entry, looked up): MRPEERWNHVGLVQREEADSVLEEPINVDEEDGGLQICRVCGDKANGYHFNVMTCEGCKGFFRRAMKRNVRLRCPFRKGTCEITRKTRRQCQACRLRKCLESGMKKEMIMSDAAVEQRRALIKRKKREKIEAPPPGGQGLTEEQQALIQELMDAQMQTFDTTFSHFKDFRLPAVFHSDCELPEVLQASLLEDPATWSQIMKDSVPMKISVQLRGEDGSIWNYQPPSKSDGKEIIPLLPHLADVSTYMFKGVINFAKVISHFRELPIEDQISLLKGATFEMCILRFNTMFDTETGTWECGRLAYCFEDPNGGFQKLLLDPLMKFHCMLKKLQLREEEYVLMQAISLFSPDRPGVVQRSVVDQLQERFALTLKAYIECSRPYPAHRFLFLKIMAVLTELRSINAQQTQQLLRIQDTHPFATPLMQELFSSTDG

[16] = qHTS assay for small molecule activators of the human pregnane X receptor (PXR) signaling pathway (AID 720659; call rule not given here; note: 0% is about no effect)
[17] = at 45.9 µM (top of the series), tumour line B
[18] = at 46.1 µM (top of the series), tumour line C

CC(C)(C)c1ccc(C(=O)CCCCl)cc1
inactive: Potency [1] | Potency [2] | Potency [3] | Potency [4] | Potency [5] | Potency [6] | Potency [7] | Potency [8] | Potency [9] | Potency [10] | Potency [11]

O=C1CCCc2c(O)cccc21
inactive: Potency [1] | Potency [2] | Potency [3] | Potency [4] | Potency [5] | Potency [6] | Potency [8] | Potency [10] | Potency [11]

Cc1cccc(N(C)C(=S)Oc2ccc3c(c2)C2CCC3C2)c1 (stereo not drawn)
active: Potency [7] 35.5 µM
inactive: Potency [1] | Potency [2] | Potency [3] | Potency [12] | Potency [5] | Potency [6] | Potency [8] | Potency [9] | Potency [10] | Potency [11]

CC[N+]1(CC)CCC(=C(c2ccccc2)c2ccccc2)C1C (stereo not drawn)
inactive: Potency [1] | Potency [2] | Potency [3] | Potency [4] | Potency [12] | Potency [5] | Potency [7] | Potency [10] | Potency [11] | Potency [13]

Cc1ccc(Cl)c(OCC(O)CNC(C)(C)C)c1 (stereo not drawn)
inactive: Potency [1] | Potency [2] | Potency [3] | Potency [4] | Potency [12] | Potency [6] | Potency [7] | Potency [9]

CNC[C@H](O)[C@@H](O)[C@H](O)[C@H](O)CO
inactive: Potency [1] | Potency [2] | Potency [3] | Potency [4] | Potency [12] | Potency [6] | Potency [7] | Potency [8] | Potency [9] | Potency [10] | Potency [11]

COc1ccc([C@@H]2Sc3ccccc3NC(=O)[C@@H]2O)cc1
inactive: Potency [1] | Potency [2] | Potency [3] | Potency [4] | Potency [12] | Potency [6] | Potency [7]

Cc1ccc(C(=O)Oc2ccc(C(O)CNC(C)(C)C)cc2OC(=O)c2ccc(C)cc2)cc1 (stereo not drawn)
inactive: Potency [1] | Potency [3] | Potency [4] | Potency [12] | Potency [5] | Potency [6] | Potency [8] | Potency [10] | Potency [11]

COc1cc(C(=O)OC(COCCC(C)C)CN2CCOCC2)cc(OC)c1OC (stereo not drawn)
inactive: Potency [1] | Potency [3] | Potency [4] | Potency [12] | Potency [5] | Potency [6] | Potency [7] | Potency [8] | Potency [9] | Potency [10] | Potency [11] | activity, negative = cell killing [14, 17] -6.94% | activity, negative = cell killing ([14]; at 45.9 µM (top of the series), tumour line D) -4.84% | activity, negative = cell killing [14, 18] -4.89% | Potency [13]

COC(=O)[C@H]1[C@H]2C[C@@H]3c4[nH]c5cc(OC)ccc5c4CCN3C[C@H]2C[C@@H](OC(=O)/C=C/c2ccc(O)c(OC)c2)[C@@H]1OC
inactive: Potency [1] | Potency [3] | Potency [4] | Potency [12] | Potency [5] | Potency [8] | Potency [11]
active: Potency [7] 31.6 µM | Potency [9] 35.5 µM

COc1cc2nc(Cl)nc(N)c2cc1OC
inactive: Potency [1] | Potency [3] | Potency [4] | Potency [12] | Potency [5] | Potency [6] | Potency [7] | Potency [8] | Potency [9] | Potency [10] | Potency [11]

Cc1cc(C(C)(C)C)c(O)c(C(C)(C)C)c1
inactive: Potency [1] | Potency [3] | Potency [4] | Potency [12] | Potency [5] | Potency [6] | Potency [7] | Potency [8] | Potency [9] | Potency [10] | Potency [11] | activity, negative = cell killing [14, 18] -15.8% | Potency [13] | max response [15] -5.78% and 3.32%

CC(C)OC(=O)c1cc2c(OCC(O)CNC(C)(C)C)cccc2[nH]1 (stereo not drawn)
active: Potency ([14]; tumour line A) 11.2 µM | Potency ([14]; tumour line D) 22.4 µM
inactive: Potency [1] | Potency [3] | Potency [4] | Potency [6] | Potency [8] | Potency [10] | Potency [11] | activity, negative = cell killing [14, 17] -15.9%

O=[N+]([O-])c1ccc(O)c2ncccc12
active: Potency [1] 15.8 µM | Potency [11] 28.2 µM | Potency [13] 3.55 µM
inactive: Potency [12] | Potency [6]

Brc1ccccc1-c1ccccc1
inactive: Potency [1] | Potency [3] | Potency [4] | Potency [12] | Potency [5] | Potency [6] | Potency [7] | Potency [8] | Potency [9] | Potency [10] | Potency [11] | activity, negative = cell killing ([14]; at 91.6 µM (top of the series), tumour line A) -21.1% | activity, negative = cell killing ([14]; at 91.6 µM (top of the series), tumour line B) -9.1% | activity, negative = cell killing ([14]; at 91.6 µM (top of the series), tumour line D) -21.1% | activity, negative = cell killing ([14]; at 99.2 µM (top of the series), tumour line C) 6.63% | Potency [13] | max response [15] 13.4% | outcome [16]
